High-throughput results as filed in PubChem BioAssay.
Only some compounds are listed: those with a hit (about 2.8% of all), similar ones and a draw of the others.
p47phox inh: blocks human p47phox regulatory protein of NADPH oxidases; P14598; p47phox/p22phox peptide binding, fluorescence polarization, 2 h; inhibition, % at 24.7 µM; 220,000 tested, 0.53% active;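 active = inhibition above about 30%, limit read from the data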;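 also: 0% = p47phox with labelled peptide and 100% = labelled peptide alone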
PGE2 EP2 inh: blocks the human prostaglandin E2 receptor EP2. P43116. C6 glioma cells expressing human EP2, cAMP TR-FRET; cells stimulated with saturating PGE2. inhibition, % at 25 µM. 260,000 tested, 0.52% active. AID 1422;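 active = percent inhibition above 40 after rounding to a whole number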;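 also: rat C6 glioma host cells with rolipram phosphodiesterase inhibitor present; the protocol text gives 20 µM as final concentration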
Target sequence (P43116 whole entry, looked up): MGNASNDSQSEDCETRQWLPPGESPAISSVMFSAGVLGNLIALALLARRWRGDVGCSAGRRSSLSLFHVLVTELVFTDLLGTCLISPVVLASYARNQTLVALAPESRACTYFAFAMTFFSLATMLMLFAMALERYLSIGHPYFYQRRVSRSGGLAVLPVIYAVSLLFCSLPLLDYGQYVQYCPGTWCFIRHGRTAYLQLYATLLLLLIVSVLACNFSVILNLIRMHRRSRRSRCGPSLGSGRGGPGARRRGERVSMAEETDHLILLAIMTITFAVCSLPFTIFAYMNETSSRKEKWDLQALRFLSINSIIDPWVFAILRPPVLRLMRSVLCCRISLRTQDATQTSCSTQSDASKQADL
Furin inhibitor: human furin inhibition | inhibition, % at 20 µM or 30 µM | P09958 | 220,000 tested, 0.061% active | AID 463115 | purified furin, fluorogenic substrate cleavage; in the data active = inhibition above about 25%
Wee1 stabilizer: inhibitors of human Wee1 degradation | HeLa Luc-Wee1K328M stability, luciferase luminescence; 100% = proteasome inhibitor MG132 effect | reporter increase, % at 5 µM | 220,000 tested, 1.2% active;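 active = activation above the mean of all tested compounds plus 3 SD, set per screening run, cut at about 8.8% in these data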;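 also: cells exposed to compound for 20 h before luminescence read; 0% = DMSO alone and 100% = MG132 at 30 µM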
EP2 mod: EP2 receptor (human) modulation. P43116. EP2-expressing cells, cAMP HTRF FRET, PGE2 co-stimulation. induction, % at 25 µM. 260,000 tested, 0.83% active;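 active = compounds whose cAMP rise, as percent of the full-agonist control response, exceeds 60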;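 also: rat C6 glioma line stably carrying human EP2 under a CMV promoter; the protocol text gives 20 µM as final concentration; 100% = response of wells given 1 µM PGE2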
HSV replic up: increases HSV replication in cells; AID 1956; 220,000 tested, 0.005% active; HSV replication augmentation in cells, fold increase; maximum fold increase; in the data active = maximum fold increase above about 1.5; inconclusive = no clear call, values can overlap the other calls; tested in PC3 cells
Numbers without * were called inactive; i = inactive; ? = inconclusive; . = no result shown; ! = a repeat was not active.

SMILES	p47phox inh	PGE2 EP2 inh	Furin inhibitor	Wee1 stabilizer	EP2 mod	HSV replic up
Nc1nc(N)nc(-c2ccccc2-c2nc(N)nc(N)n2)n1	2	2	-9	2	-20	i
Nc1nonc1C(=O)N1CCOCC1	.	10	.	.	11	.
Cc1cc(C)nc(NC(=O)CSc2ncccn2)n1	0	11	-32	-4	1	i
O=C(O)CCCN1C(=O)/C(=C/C=C/c2ccco2)SC1=S	-64	11	-6	1	74*	i
Cc1ccc(-n2c(C(C)C)nc3oc4ccccc4c(=O)c3c2=O)cc1	-4	3	-20	10*	45	i
COc1ccc(C2CC(=O)C3=C(C2)NC(C)=C(C(=O)OC2CCCC2)C3c2cccs2)cc1OC (centres undefined)	.	17	.	.	6	.
O=C(c1ccc(Cl)cc1[N+](=O)[O-])N1CCN(c2ccccn2)CC1	1	0	-14	9.3*	-28	i
COc1ccc2cc(C)c3nn(CC(=O)N4CCC(C(N)=O)CC4)c(=O)n3c2c1	.	.	.	.	-36	.
CCS(=O)(=O)N1Cc2ccccc2CC1C(=O)NC(C)C12CC3CC(CC(C3)C1)C2 (centres undefined)	-5	11	-19	0	63*	i
CCc1nc2oc3ccccc3c(=O)c2c(=O)n1-c1ccc(C)cc1	-49	10	-6	3	-2	i
CCn1c(SCC(=O)Nc2cc(N)ccc2C)nnc1-c1ccc(O)cc1	.	4	.	.	-37	.
Cc1ccc(Cl)cc1NC(C#N)c1ccccc1 (centres undefined)	-7	11	-16	0	63*	i
CCc1nn(CC(=O)n2nc(C)cc2C)c(=O)c2cc3ccsc3n12	.	.	.	.	15	.
Cc1ccc(N(CC(=O)NC(C)(C)C)C(=O)CCC(=O)Nc2nccs2)cc1	.	9	.	.	-6	.
Cc1cc(C)c2c3c(sc2n1)C(=O)N(c1ccccc1C)CC(=O)N3	2	4	-8	9.5*	-28	i
Cc1c(C)n(CC(O)CN2CCOCC2)c2ccccc12 (centres undefined)	66*	9	-15	-4	11	i
N#CC1=C(SCC(=O)c2ccc(Br)cc2)NC2=C(C(=O)CCC2)C1c1ccco1 (centres undefined)	-30	.	-5	11*	-15	.
CCOC(=O)c1ccc(NC(=O)c2cc(F)c(F)cc2Cl)cc1	1	12	-22	0	-24	i
O=C(Cc1cccc(F)c1)NCCc1nc(-c2ccncc2)n[nH]1	.	9	.	.	-6	.
Brc1ccc(-c2nn3c(-c4ccco4)nnc3s2)o1	-31	43*	-21	-3	33	i
CCn1c(SCC(=O)Nc2nccs2)nnc1-c1ccc(N)cc1	.	9	.	.	17	.
COc1ccc(NC(=O)c2cc(F)c(F)cc2Cl)cc1Cl	-2	12	-6	9.1*	-33	i
CCCCc1c(C)nc2c(OC)cccc2c1SCCC(=O)O	34*	9	-22	-3	41	i
COc1ccc(CN(Cc2cc3ccc(C)cc3[nH]c2=O)C(=O)Nc2ccccc2OC)cc1	.	14	.	.	-1	.
COc1ccc(Cl)cc1S(=O)(=O)N1CCCC1=O	-11	9	-22	10.0*	20	i
SMILES	p47phox inh	PGE2 EP2 inh	Furin inhibitor	Wee1 stabilizer	EP2 mod	HSV replic up
O=C(O)CCC(=O)N1CCCC1	4	3	-11	9.9*	4	i
[Cu].c1ccc2c(c1)-c1nc-2nc2[n-]c(nc3nc(nc4[n-]c(n1)c1ccccc41)-c1ccccc1-3)c1ccccc21	.	54*	.	.	1	.
C=CCNC(=S)N1CCN(CCN=CC2=C(O)CC(c3ccco3)CC2=O)CC1 (centres undefined)	35*	15	-2	-3	5	i
CCOC(=O)c1ccc(Oc2nc(OC)nc(N(C)C)n2)cc1	-2	15	-21	-2	17	i
CCC(C(=O)OC)n1c(-c2ccccc2)nc2ccccc2c1=O (centres undefined)	-17	7	-19	-3	69*!	i
CCCCOC(=O)Cn1c2ccc(OC)cc2c2nc3ccccc3nc21	22	5	-17	-1	33	i
CN(C)c1nc2c(c(=O)[nH]c(=O)n2C)n1Cc1cccc2ccccc12	.	8	.	.	0	.
CCn1c(SCC(=O)NC(C)(C)C)nnc1-c1ccc(C)cc1	.	9	.	.	-5	.
CCOC(=O)c1nc2cc3n(c(C)c-2c1C)C(C)C(C)=C3C (centres undefined)	56*	12	-22	9	7	i
C[C@H](NC(=O)c1ccc(Cl)c(Cl)c1)c1ccc(-c2ccccc2)cc1	.	55*	.	.	-41	.
CCOC(=O)CCn1c2nc(C)cc(C)c2c(=O)n1-c1ccccc1	34*	20	-37	-3	1	i
COc1ccc([C@H](C)NC[C@H](O)c2ccc(O)c(NC=O)c2)cc1	-6	12	-36	9	81*	i
Cc1nnc(Sc2cc(NCCO)c([N+](=O)[O-])c3nonc23)s1	6	50*	-12	8	-69	i
CCCCN(C(=O)c1cccc2c(=O)c(C)c(-c3ccccc3)oc12)c1ccccc1	-13	-1	-12	1	64*	i
CCOc1ccc(Cn2c3ccc(OC)cc3c3nc4ccccc4nc32)cc1	44*	5	-4	1	18	i
COC(=O)c1sc2nc3c(c(-c4cccs4)c2c1N)CCCC3	-4	10	-15	3	64*	i
COc1ccc(NC(=O)c2sccc2-n2cccc2)cc1	6	0	-10	4	15	i
Cc1ccc(N=Nc2ccc(O)c3ncccc23)cc1	-11	5	5	-4	-11	i
COc1ccc(C[C@H](C)NC[C@@H](O)c2ccc(O)c(NC=O)c2)cc1	.	11	.	.	.	i
Cc1ccc(-n2c(CSc3nc(C)cc(C)n3)nnc2SCC(=O)Nc2nccs2)cc1	36*	4	-24	-1	3	i
C[C@@H](Cn1nnc2ccccc21)NC(=O)CN1Cc2ccccc2C1=O	.	8	.	.	-7	.
O=S(=O)(c1ccccc1)N1c2cc(Cl)ccc2Oc2nc3ccccc3nc21	-45	8	-16	2	61*	i
COc1cc(S(=O)(=O)N(Cc2cccs2)Cc2ccccc2F)ccc1-n1cnnn1	.	1	.	.	2	.
CNC(=O)CS(=O)CC(=O)Nc1cc(OCCOC)c(Cl)cc1Cl (centres undefined)	-1	5	-9	8.9*	9	i
COc1cc2c(cc1CN1CCn3c(CO)nnc3C1)CCC2	.	9	.	.	12	.
COC(=O)c1sc(-c2ccc(Cl)cc2)cc1NC(=O)c1ccccc1C(=O)O	-15	53*	-1	-1	-18	i
N=C(N)SCc1ccc(Cl)cc1Cl (tested in a mixture with another compound)	.	53*	.	.	-32	.
CSc1nc2ncc3c(n2n1)CC(C)(C)CC3=O	-8	13	-13	8.9*	21	i
O=C(CN1CCCc2ccccc21)NC(=O)NC1CCCCC1	-3	6	-12	9.2*	8	i
COC(=O)c1sc(-c2ccc(C(C)(C)C)cc2)cc1NC(=O)c1ccccc1C(=O)O	-20	16	-14	0	-58	i
